High-throughput results as filed in PubChem BioAssay.
Compounds with a hit are over-represented: about 4% of the library has one in this group of screens.
tim10-1 inh: tim10-1 yeast growth inhibition. S. cerevisiae tim10-1 ts strain growth, BacTiter-Glo, 24 h. inhibition, % at 20 µM. actives 2.2% (n = 330,000). AID 463190;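 active = inhibition of at least 40%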;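 note: mutant grown at 25 °C; 0% = DMSO wells with yeast and 100% = wells holding no yeast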
NALP1 yeast inh: NALP1 inhibition | S. cerevisiae NALP1/ASC/caspase-1 growth, X-gal OD620, 72 h | inhibition, % at 10 µM | actives 0.61% (n = 280,000) | AID 2071; in the data active = inhibition mostly above about 24%, no sharp cut-off; inactive = mostly below about 32%
tim23-1 inh: inhibits growth of tim23-1 mutant yeast. S. cerevisiae tim23-1 growth, BacTiter-Glo luminescence, 24 h. inhibition, % at 20 µM. actives 1.3% (n = 330,000). AID 463212;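 active = growth inhibition of the mutant yeast at or above 50%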;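 note: temperature-sensitive mutant grown at 25 °C; plate controls were DMSO-treated mutant yeast for no effect and medium wells lacking yeast for full effect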
NLRP3 yeast inh: blocks the NALP3 inflammasome reconstituted in yeast; Yeast reconstituted NLRP3/ASC/caspase-1, beta-gal luminescence, 24 h; inhibition, % at 10 µM; actives 0.39% (n = 330,000); AID 2825;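 active = inhibition of 50% or more; inactive = inhibition below 50%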;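 note: plate controls were induced DMSO wells for no effect and uninduced yeast grown without galactose for full effect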
TIM10 inh: TIM10 yeast growth inhibition; S. cerevisiae TIM10 strain growth, BacTiter-Glo luminescence, 24 h; inhibition, % at 10 µM; actives 1.4% (n = 330,000); AID 463195;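 active = inhibition of 40% or more at the single tested concentration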;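 note: wild-type TIM10 isogenic control strain grown at permissive 25 °C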
tim10-1 conf: confirmation of tim10-1 mutant yeast growth inhibitors; shares compounds with tim10-1 inh; S. cerevisiae tim10-1 ts strain growth, BacTiter-Glo, 24 h; inhibition, % at 20 µM; actives 56% (n = 7,400);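 active = inhibition of yeast growth at or above a set limit in either of two repeat tests at 20 µM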;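 note: tim10-1 mutant grown at permissive 25 °C to find synthetic lethal compounds; 0% = DMSO yeast wells and 100% = medium wells without yeast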
TIM10 conf: TIM10 yeast growth inhibition, confirmed | shares compounds with TIM10 inh | S. cerevisiae tim10 strain growth, BacTiter-Glo luminescence, 24 h | inhibition, % at 10 µM | actives 63% (n = 4,600) | AID 463215;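 active = inhibition of yeast growth at or above a set limit in either of two replicates at 10 µM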;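 note: this counterscreen used the strain with wild-type TIM10; 0% = yeast with DMSO and 100% = medium wells lacking yeast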
tim23-1 conf: tim23-1 yeast growth inhibition, confirmed; actives 83% (n = 4,400); S. cerevisiae tim23-1 growth, BacTiter-Glo luminescence, 24 h; shares compounds with tim23-1 inh; inhibition, % at 20 µM;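 active = inhibition above about 39% in either of two replicate wells at 20 µM, limit read from the data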;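 note: temperature-sensitive tim23-1 mutant grown at 25 °C; 0% = DMSO wells with yeast and 100% = medium wells without yeast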
Active calls of the source: *; / = no result given.

SMILES | tim10-1 inh | NALP1 yeast inh | tim23-1 inh | NLRP3 yeast inh | TIM10 inh | tim10-1 conf | TIM10 conf | tim23-1 conf
O=C(Nc1ccc2nsnc2c1)N1CCCCC1 | -4 | -10 | 5 | 15 | 6 | / | / | /
O=C(Nc1nc2c(ccc3ccccc32)s1)c1ccco1 | 51* | 0 | 57* | -3 | 66* | 52* | 62* | 75*
Cc1c(C)n(CC(O)CN2C(=O)c3ccccc3S2(=O)=O)c2ccccc12 (centres undefined) | 66* | -5 | 74* | -3 | 43* | 65* | 49* | 89*
CCN1/C(=C/c2ccc3ccccc3[n+]2CC)C=Cc2ccccc21 | 74* | 26 | 85* | 39 | 52* | 75* | 20 | 67*
C=CCn1c(=O)c(C(=O)NC2CC2)c(O)c2cc(OC)c(OC)cc21 | 5 | 4 | 10 | 23 | 10 | / | / | /
N/C(=N\OC(=O)c1cc(Cl)ccc1Cl)c1ccncc1 | 27 | 0 | 14 | -14 | 9 | / | / | /
C=CCNC(=O)/C(C#N)=C/c1c(C)nn(-c2ccc(Cl)cc2)c1Cl | 63* | 17 | 56* | 16 | 58* | 59* | 63* | 66*
CCOC(=O)Oc1ccc2c(=O)c(Oc3cccc(C)c3)coc2c1 | 56* | -8 | 55* | -28 | 41* | 48* | 41* | 59*
COc1ccc(C2CC2/C(=N/O)c2ccccc2)cc1 (centres undefined) | 17 | -10 | 15 | 19 | -11 | / | / | /
CCn1c(Sc2ccc(N)cc2Cl)nc2ccccc21 | 47* | 22 | 66* | 31 | 44* | 50* | 47* | 47*
COc1ccc(-c2cc3ccccc3oc2=O)cc1NC(=O)c1ccc([N+](=O)[O-])o1 | 66* | 16 | 70* | 16 | 62* | 64* | 72* | 41*
Cc1ccc(CSCC(=O)N2CCN(Cc3ccc4c(c3)OCO4)CC2)cc1 | 57* | 19 | 39 | 9 | 41* | 41* | -24 | /
Cc1ccc(-c2ccnc3c(Br)c(C)nn23)cc1 | 41* | 2 | 58* | 11 | 15 | 30 | / | 39*
Fc1ccccc1-n1cc(-c2ccccc2)[nH]c1=S | 33 | -13 | 31 | 7 | 38 | / | / | /
Nc1ncnc(Nc2cccc(C(F)(F)F)c2)n1 | 8 | 9 | -4 | 16 | -6 | / | / | /
Cc1ccc(-n2sc3ccccc3c2=O)cc1S(=O)(=O)N1CCCCC1 | 87* | 3 | 17 | 9 | 57* | 89* | 76* | /
OCC(O)/C=N/Nc1nc(Nc2ccccc2)nc(Nc2ccccc2)n1 (centres undefined) | 50* | 19 | 54* | 29 | 46* | 28 | 45* | 48*
Oc1ccccc1C1Nc2cccc3cccc(c23)N1 | 52* | 3 | 77* | 32 | 46* | 52* | 44* | 74*
S=C(Nc1ccccc1)Nc1ccc(Cl)cc1Cl | 19 | 19 | 5 | 15 | 26 | / | / | /
CC1CCCCC1NC(=O)/C(C#N)=C/c1ccc(F)c(F)c1 (centres undefined) | 48* | 40 | 54* | 23 | 59* | 59* | 70* | 46*
Nc1ccc(-c2nc3ncccc3o2)c(O)c1 | 1 | 5 | 58* | 48 | 50* | / | 43* | 65*
C=CCOn1c(=O)c(-c2cccs2)[n+]([O-])c2ccccc21 | 53* | -4 | 61* | -15 | 41* | 21 | 33* | 70*
CNS(=O)(=O)c1cccc(C(=O)NCC(C)(C)N2CCCCC2)c1 | -4 | -4 | 2 | -10 | 14 | / | / | /
CCOc1ccc(OCC(=O)OC(C)C(=O)NC2CCCC2)cc1 (centres undefined) | 6 | / | 13 | 11 | 6 | / | / | /
Cc1csc2nc(O)c(C(=O)NC3CCCCCC3)c(=O)n12 | 41* | / | 65* | 42 | 30 | 16 | / | 51*
SMILES | tim10-1 inh | NALP1 yeast inh | tim23-1 inh | NLRP3 yeast inh | TIM10 inh | tim10-1 conf | TIM10 conf | tim23-1 conf
Cc1ccc(-c2nc(-c3cccnc3)no2)cc1 | 24 | 14 | 19 | 27 | 19 | / | / | /
CCN(CC)S(=O)(=O)c1ccc(N2CC(C(=O)NCCc3c[nH]c4ccccc34)CC2=O)cc1 (centres undefined) | 3 | / | 10 | 9 | -1 | / | / | /
N/C(=N\OC(=O)C1CCCCC1)c1ccc(Cl)cc1 | 63* | 4 | 53* | -4 | 48* | 53* | 43* | 38*
COc1ccc(-c2nc(-c3cccs3)c(-c3cccs3)[nH]2)cc1O | 52* | 3 | 74* | -39 | 26 | 34* | / | 71*
Cc1cc(C)c(C(=O)N(C)C2CCCN(Cc3ccccc3F)C2)o1 (centres undefined) | 6 | 26 | -7 | 3 | 12 | / | / | /
Cc1ccc(S(=O)(=O)CCC(=O)Oc2ccc3c(C)cc(=O)oc3c2)cc1 | 13 | / | 17 | 6 | 15 | / | / | /
O=c1[nH][nH]c(-c2ccccc2O)c1C(C[N+](=O)[O-])c1cccc(Cl)c1 (centres undefined) | 44* | 101* | 56* | 22 | 48* | 44* | -8 | 55*
CN(C)c1cc(-c2ccc(Cl)c(Cl)c2)oc(=O)c1Cl | -10 | / | -7 | 17 | -9 | / | / | /
O=C(NCCc1ccccc1)C(c1cccs1)N(C(=O)CCl)c1ccc(Cl)cc1 (centres undefined) | 55* | 17 | 53* | 12 | 56* | 54* | -23 | 58*
Cc1ccc(CNC(=O)CCS(=O)(=O)Cc2ccc(C)cc2)cc1 | -20 | -8 | -2 | 4 | 7 | / | / | /
O=C(c1cccc(Br)c1)c1conc1C(=O)c1ccco1 | 48* | 27 | 54* | -4 | 43* | 44* | 38* | 59*
CCN(CC)S(=O)(=O)c1ccc(C(=O)Oc2cc(C)[nH]c(=O)c2[N+](=O)[O-])cc1 | 2 | 10 | 5 | 5 | 8 | / | / | /
CSc1ccc(CCNS(=O)(=O)c2csc(C(N)=O)c2)cc1 | 21 | -8 | 15 | -8 | 7 | / | / | /
CN(C)S(=O)(=O)c1cc(NC(=O)c2cc(=O)[nH]c3ccccc23)ccc1Cl | 14 | 3 | 8 | -2 | -4 | / | / | /
CCOc1cc(S(=O)(=O)N2CCCC2)c(C)cc1C | 11 | 17 | 15 | 39 | 12 | / | / | /
CN(C(=S)NC(=O)c1ccc(F)cc1)C1CCCCC1 | 20 | 5 | 34 | 33 | 17 | / | / | /
